Common to all, as to experiment: DAPPL (digital affinity profiling via proximity ligation, sequencing); 10 mM Tris-HCl pH 7.5, 50 mM NaCl, 1 mM DTT, 4% glycerol, room temperature, 30 min; GST-TFs on glutathione beads, 16-mer random dsDNA library, 0.1% formaldehyde crosslink after washing; high values mean tight binding
In one assay the target is T1, FEV (Homo sapiens, UniProt Q99581 1-238).
T1 sequence: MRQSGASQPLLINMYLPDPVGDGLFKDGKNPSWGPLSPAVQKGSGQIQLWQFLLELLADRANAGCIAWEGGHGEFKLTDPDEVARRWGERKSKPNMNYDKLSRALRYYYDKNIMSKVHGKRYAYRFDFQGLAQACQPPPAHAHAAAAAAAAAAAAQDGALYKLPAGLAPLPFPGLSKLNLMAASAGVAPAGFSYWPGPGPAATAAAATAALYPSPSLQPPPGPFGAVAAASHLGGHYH
As to conditions: protein: recombinant; tags: N-terminal GST; dsDNA, one strand shown. The method, boiled down:
(§1)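 Human transcription factors carrying a GST fusion were produced in yeast, bound to glutathione beads, tagged with DNA barcodes and pooled together with a tag-only sample. Each pool was held with 200 nmole of a random double-stranded 16-mer DNA library in Tris/NaCl/DTT/glycerol buffer for 30 min at room temperature, then washed, crosslinked in 0.1% formaldehyde, proximity-ligated with BsaI/T4 ligase (1 h, 37 °C), PCR-amplified and sequenced on an Illumina NextSeq500. Binding signal is the read frequency of each hexamer for a given factor divided by its frequency in the tag-only sample.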

For the next assay, the target named is ETV5 (Homo sapiens, UniProt P41161 1-510). The note with it: protein: recombinant; tags: N-terminal GST; dsDNA, one strand shown. The method, boiled down:
as §1

The target in another assay is HSF1 (Homo sapiens, UniProt Q00613 1-529). The note with it: protein: recombinant; tags: N-terminal GST; chain copies: 3; dsDNA, one strand shown. The method, boiled down: as §1
In a further assay the target is T2, SPIC (Homo sapiens, UniProt Q8N5J4 1-248).
T2 sequence: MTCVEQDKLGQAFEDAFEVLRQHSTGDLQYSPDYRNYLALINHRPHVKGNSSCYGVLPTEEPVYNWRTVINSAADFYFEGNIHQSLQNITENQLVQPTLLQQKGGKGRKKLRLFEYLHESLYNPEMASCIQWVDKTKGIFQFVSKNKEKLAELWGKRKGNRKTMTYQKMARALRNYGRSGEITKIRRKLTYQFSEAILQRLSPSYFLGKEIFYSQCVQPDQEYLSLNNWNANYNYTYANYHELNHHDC
The note with it: protein: recombinant; tags: N-terminal GST; dsDNA, one strand shown. The method, boiled down: as §1

For a further assay, the target named is ELF4 (Homo sapiens, UniProt Q99607 1-663). The note with it: protein: recombinant; tags: N-terminal GST; dsDNA, one strand shown. In outline:
as §1

In the next assay the target is T3, ELK4 (Homo sapiens, UniProt P28324-2 1-405).
T3 sequence: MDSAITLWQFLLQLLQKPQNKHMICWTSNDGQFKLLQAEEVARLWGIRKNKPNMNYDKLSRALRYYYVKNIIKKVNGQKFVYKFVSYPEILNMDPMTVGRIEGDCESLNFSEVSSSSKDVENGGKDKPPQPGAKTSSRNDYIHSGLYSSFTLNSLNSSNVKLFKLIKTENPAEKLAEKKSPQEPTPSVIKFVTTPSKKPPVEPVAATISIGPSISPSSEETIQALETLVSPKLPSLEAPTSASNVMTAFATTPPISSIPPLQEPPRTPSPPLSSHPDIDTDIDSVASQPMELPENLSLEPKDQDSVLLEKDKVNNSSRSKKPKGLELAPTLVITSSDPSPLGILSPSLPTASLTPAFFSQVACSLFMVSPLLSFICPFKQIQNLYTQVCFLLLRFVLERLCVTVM
As to conditions: protein: recombinant; tags: N-terminal GST; dsDNA, one strand shown. In outline:
as §1

The target of another assay is T4, ETV2 (Homo sapiens, UniProt O00321 1-342).
T4 sequence: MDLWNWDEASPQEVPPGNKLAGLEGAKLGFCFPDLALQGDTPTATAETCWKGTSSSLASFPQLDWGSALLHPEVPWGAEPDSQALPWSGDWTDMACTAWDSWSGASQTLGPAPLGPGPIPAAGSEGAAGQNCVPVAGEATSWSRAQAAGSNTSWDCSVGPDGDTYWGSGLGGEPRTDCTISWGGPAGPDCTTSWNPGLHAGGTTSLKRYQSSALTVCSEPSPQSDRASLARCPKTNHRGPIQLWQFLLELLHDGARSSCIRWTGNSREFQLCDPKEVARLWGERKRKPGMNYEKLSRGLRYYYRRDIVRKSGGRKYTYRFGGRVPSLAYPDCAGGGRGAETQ
The note with it: protein: recombinant; tags: N-terminal GST; dsDNA, one strand shown. In outline: as §1

In the next assay the target is T5, ELF3 (Homo sapiens, UniProt P78545 1-371).
T5 sequence: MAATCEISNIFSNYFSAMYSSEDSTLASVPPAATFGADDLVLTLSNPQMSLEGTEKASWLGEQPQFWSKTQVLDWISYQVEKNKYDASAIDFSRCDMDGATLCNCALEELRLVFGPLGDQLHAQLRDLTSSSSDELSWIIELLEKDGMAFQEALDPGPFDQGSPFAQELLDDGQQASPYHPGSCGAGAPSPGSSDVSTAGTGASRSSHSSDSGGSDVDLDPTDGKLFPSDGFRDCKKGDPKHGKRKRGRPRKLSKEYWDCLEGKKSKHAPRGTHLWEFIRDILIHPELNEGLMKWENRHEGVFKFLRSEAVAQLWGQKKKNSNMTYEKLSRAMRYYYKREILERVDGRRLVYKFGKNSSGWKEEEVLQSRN
As to conditions: protein: recombinant; tags: N-terminal GST; dsDNA, one strand shown. In outline: as §1

A further assay has as its target CRX (Homo sapiens, UniProt O43186 1-299). The note with it: protein: recombinant; tags: N-terminal GST; dsDNA, one strand shown. The method, boiled down:
as §1

The target in another assay is ETV1 (Homo sapiens, UniProt P50549 1-477). As to conditions: protein: recombinant; tags: N-terminal GST; dsDNA, one strand shown. In outline:
as §1

A further assay concerns the target T6, ERF (Homo sapiens, UniProt P50548 1-548).
T6 sequence: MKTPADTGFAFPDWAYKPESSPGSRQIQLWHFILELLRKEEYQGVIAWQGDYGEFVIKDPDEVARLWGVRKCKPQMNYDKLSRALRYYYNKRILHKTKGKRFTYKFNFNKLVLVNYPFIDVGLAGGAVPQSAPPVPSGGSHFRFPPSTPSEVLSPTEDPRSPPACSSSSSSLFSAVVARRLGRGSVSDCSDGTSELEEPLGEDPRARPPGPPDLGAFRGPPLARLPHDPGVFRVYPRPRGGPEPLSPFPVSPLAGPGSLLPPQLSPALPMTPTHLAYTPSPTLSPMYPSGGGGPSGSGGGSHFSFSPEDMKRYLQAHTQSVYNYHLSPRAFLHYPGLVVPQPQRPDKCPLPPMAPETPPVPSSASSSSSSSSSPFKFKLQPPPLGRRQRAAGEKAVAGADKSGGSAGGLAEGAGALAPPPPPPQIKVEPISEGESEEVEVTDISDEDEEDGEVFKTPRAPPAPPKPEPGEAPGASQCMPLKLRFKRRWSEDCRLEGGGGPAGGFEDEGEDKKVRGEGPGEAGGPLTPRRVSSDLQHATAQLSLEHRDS
The note with it: protein: recombinant; tags: N-terminal GST; dsDNA, one strand shown. In outline: as §1

In a further assay the target is T7, ETV3L (Homo sapiens, UniProt Q6ZN32 1-361).
T7 sequence: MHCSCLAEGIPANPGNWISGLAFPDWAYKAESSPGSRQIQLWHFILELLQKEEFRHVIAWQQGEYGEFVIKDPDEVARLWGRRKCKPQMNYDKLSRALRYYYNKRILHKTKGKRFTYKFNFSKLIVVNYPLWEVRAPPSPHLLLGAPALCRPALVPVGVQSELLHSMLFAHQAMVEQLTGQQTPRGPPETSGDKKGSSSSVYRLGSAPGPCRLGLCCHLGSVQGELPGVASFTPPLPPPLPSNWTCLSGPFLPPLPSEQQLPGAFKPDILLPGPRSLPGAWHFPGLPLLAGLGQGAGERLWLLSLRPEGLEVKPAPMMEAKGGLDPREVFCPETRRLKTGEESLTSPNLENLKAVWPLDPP
As to conditions: protein: recombinant; tags: N-terminal GST; dsDNA, one strand shown. The method, boiled down:
as §1

A further assay concerns the target T8, ETS2 (Homo sapiens, UniProt P15036 1-469).
T8 sequence: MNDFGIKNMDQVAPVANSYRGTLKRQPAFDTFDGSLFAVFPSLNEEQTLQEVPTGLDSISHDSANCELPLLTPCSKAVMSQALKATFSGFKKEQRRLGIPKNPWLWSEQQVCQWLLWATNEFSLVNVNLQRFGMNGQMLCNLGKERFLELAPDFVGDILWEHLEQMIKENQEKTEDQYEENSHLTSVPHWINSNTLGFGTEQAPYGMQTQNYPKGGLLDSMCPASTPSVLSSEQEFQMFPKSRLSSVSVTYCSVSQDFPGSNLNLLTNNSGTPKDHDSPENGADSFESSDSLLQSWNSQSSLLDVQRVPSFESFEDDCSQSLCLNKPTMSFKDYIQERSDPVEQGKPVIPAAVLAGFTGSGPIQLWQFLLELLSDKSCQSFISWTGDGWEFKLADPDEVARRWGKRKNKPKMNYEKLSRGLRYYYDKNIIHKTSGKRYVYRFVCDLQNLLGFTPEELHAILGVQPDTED
As to conditions: protein: recombinant; tags: N-terminal GST; dsDNA, one strand shown. The method, boiled down:
as §1

In the next assay the target is T9, SPDEF (Homo sapiens, UniProt O95238 1-335).
T9 sequence: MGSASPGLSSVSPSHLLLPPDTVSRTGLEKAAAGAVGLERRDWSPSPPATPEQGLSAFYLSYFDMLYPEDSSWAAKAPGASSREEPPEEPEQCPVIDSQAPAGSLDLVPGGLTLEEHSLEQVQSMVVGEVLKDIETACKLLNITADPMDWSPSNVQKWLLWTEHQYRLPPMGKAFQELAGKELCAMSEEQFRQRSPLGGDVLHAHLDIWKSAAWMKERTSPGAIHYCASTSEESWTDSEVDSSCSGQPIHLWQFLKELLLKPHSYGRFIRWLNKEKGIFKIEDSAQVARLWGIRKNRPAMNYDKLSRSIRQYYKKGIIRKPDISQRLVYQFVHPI
The note with it: protein: recombinant; tags: N-terminal GST; dsDNA, one strand shown. The method, boiled down: as §1

The target in the next assay is T10, ETV7 (Homo sapiens, UniProt Q9Y603 1-341).
T10 sequence: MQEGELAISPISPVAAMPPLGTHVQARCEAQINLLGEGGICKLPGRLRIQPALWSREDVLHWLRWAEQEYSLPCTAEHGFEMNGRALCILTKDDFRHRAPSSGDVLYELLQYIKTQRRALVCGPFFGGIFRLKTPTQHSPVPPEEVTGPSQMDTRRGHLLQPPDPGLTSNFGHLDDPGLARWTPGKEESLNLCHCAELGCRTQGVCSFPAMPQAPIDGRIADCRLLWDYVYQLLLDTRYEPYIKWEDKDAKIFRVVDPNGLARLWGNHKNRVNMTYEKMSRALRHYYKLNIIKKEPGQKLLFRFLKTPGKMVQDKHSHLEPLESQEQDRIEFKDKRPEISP
As to conditions: protein: recombinant; tags: N-terminal GST; dsDNA, one strand shown. In outline: as §1

For another assay, the target named is T11, ELF5 (Homo sapiens, UniProt Q9UKW6-2 1-255).
T11 sequence: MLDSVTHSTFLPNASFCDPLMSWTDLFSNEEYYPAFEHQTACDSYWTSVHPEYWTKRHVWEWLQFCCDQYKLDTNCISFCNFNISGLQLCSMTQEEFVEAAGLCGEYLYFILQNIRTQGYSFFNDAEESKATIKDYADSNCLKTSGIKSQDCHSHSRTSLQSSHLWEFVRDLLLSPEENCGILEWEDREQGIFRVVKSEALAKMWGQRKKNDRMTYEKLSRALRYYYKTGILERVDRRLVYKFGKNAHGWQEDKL
The note with it: protein: recombinant; tags: N-terminal GST; dsDNA, one strand shown. In outline:
as §1

Another assay deals with T12, ETV3 (Homo sapiens, UniProt P41162-2 1-143).
T12 sequence: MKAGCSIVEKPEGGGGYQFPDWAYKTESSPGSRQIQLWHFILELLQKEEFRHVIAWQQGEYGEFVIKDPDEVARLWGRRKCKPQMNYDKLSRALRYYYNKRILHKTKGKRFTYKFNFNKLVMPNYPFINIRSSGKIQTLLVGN
As to conditions: protein: recombinant; tags: N-terminal GST; dsDNA, one strand shown. The method, boiled down:
as §1

The target of another assay is ETV6 (Homo sapiens, UniProt P41212 1-452). The note with it: protein: recombinant; tags: N-terminal GST; dsDNA, one strand shown. In outline: as §1
Sequence of ETV6 (P41212 whole entry): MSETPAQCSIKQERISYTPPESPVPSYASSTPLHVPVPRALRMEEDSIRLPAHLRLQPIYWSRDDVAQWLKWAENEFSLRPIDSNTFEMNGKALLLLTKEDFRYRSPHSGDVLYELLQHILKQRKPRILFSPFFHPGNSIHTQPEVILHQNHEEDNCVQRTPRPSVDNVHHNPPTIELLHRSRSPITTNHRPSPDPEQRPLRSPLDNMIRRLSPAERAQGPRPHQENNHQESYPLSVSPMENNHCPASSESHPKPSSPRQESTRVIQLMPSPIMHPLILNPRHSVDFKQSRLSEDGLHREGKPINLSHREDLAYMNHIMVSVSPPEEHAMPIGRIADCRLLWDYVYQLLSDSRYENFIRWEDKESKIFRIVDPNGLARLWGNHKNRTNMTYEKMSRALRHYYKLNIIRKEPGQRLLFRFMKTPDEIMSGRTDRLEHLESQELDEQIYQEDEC

Sequence of ETV5 (P41161 whole entry): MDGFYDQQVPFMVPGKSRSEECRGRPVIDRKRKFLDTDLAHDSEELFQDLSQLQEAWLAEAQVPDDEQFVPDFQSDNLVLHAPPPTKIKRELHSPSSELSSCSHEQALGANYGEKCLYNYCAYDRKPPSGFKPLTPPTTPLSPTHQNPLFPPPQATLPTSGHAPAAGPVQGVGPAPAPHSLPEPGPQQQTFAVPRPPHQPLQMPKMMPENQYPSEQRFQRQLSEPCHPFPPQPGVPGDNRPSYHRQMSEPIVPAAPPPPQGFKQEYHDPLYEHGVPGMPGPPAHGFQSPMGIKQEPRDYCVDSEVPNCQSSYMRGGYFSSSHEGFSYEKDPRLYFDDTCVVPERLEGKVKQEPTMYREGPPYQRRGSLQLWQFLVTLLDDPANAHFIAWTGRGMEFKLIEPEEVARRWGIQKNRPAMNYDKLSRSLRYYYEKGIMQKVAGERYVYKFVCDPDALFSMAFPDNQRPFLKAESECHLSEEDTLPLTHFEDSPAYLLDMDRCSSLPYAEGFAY
Sequence of ETV1 (P50549 whole entry): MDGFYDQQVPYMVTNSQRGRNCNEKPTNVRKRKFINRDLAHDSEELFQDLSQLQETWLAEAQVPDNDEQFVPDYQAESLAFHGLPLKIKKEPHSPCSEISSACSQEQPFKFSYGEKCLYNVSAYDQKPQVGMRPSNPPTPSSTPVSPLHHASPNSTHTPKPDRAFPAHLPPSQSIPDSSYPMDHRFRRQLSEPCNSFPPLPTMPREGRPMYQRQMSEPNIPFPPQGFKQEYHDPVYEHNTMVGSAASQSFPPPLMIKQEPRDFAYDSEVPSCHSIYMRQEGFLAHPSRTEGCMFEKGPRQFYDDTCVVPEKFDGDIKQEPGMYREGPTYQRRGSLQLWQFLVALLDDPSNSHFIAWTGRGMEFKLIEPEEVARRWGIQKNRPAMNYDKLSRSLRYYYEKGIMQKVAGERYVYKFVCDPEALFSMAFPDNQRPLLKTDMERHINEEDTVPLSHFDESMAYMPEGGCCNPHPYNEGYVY
Sequence of CRX (O43186 whole entry): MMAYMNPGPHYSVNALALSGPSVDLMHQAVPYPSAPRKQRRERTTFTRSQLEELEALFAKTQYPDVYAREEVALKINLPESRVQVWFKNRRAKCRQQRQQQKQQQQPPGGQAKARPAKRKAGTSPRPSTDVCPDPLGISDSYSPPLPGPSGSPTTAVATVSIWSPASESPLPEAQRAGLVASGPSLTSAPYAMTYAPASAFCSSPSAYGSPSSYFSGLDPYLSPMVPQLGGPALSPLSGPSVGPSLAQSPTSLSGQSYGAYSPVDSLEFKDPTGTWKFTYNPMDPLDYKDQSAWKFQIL
Sequence of ELF4 (Q99607 whole entry): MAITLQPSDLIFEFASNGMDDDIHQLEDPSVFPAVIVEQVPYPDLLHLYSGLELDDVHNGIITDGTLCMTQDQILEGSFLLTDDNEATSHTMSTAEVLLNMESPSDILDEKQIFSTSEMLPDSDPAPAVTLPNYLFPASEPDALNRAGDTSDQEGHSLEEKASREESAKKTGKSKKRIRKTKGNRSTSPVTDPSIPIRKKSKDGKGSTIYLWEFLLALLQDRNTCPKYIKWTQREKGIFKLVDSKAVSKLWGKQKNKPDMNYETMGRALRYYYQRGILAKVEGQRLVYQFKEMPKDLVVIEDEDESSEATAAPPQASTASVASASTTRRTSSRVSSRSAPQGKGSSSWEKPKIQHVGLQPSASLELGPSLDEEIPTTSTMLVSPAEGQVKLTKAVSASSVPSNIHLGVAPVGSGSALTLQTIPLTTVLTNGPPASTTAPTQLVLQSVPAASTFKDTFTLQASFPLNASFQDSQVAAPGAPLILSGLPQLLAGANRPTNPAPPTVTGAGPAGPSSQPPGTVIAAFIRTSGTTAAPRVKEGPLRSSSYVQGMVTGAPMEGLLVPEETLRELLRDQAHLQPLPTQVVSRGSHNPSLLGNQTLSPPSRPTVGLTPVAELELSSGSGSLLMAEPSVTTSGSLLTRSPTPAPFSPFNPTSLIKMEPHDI
Sequence of HSF1 (Q00613 whole entry): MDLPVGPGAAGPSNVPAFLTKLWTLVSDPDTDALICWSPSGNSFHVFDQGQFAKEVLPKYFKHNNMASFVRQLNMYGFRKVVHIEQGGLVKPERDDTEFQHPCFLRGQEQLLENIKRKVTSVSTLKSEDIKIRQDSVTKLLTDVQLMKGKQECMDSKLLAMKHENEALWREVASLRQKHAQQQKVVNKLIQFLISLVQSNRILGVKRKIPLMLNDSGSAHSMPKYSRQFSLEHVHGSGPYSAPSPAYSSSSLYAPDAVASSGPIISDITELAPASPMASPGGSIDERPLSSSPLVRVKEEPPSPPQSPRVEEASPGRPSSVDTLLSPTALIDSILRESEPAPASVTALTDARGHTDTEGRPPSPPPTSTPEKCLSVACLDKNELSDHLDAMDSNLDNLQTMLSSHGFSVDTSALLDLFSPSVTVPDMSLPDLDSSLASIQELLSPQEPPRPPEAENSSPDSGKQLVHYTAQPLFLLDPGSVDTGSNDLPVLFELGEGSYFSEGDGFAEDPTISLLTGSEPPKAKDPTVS

For the sequence GTCTCC, the binding signal is 1.53 fold enrichment (6-mer frequency, TF over GST control) with FEV; 1.46 fold enrichment (6-mer frequency, TF over GST control) in the assay with ETV5; 1.15 fold enrichment (6-mer frequency, TF over GST control) with HSF1; 1.32 fold enrichment (6-mer frequency, TF over GST control) with SPIC; 1.43 fold enrichment (6-mer frequency, TF over GST control) with ELF4; 1.46 fold enrichment (6-mer frequency, TF over GST control) with ELK4. The binding signal in the assay with ETV2 was 1.38 fold enrichment (6-mer frequency, TF over GST control); with ELF3 it was 1.46 fold enrichment (6-mer frequency, TF over GST control); with CRX it was 1.04 fold enrichment (6-mer frequency, TF over GST control); in the assay with ETV1 it was 1.37 fold enrichment (6-mer frequency, TF over GST control); with ERF it was 1.45 fold enrichment (6-mer frequency, TF over GST control); with ETV3L it was 1.67 fold enrichment (6-mer frequency, TF over GST control). The binding signal with ETS2 is 1.52 fold enrichment (6-mer frequency, TF over GST control); with SPDEF, 1.47 fold enrichment (6-mer frequency, TF over GST control); with ETV7, 1.32 fold enrichment (6-mer frequency, TF over GST control); with ELF5, 1.4 fold enrichment (6-mer frequency, TF over GST control); with ETV3 it was 1.52 fold enrichment (6-mer frequency, TF over GST control); with ETV6, 1.51 fold enrichment (6-mer frequency, TF over GST control).
